ROMK mod – modulators of human ROMK potassium channel | P48048 | Tet-inducible ROMK, thallium flux fluorescence; actives lie on both sides | B-score at 10 µM | 130,000 tested, 2% active;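 active means signal ratio slope over the read window, or its plate-corrected B-score, at least 3 SD from the plate mean, either direction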;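 further: B-score of the F/F0 ratio slope over 7 to 12 s after thallium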
Arbovirus anti – blocks arbovirus infection; arbovirus infection cell-based antiviral screen; inhibition, % at 10 µM; 200,000 tested, 0.37% active; in the data active means inhibition above about 30%
HSV augment – increases HSV replication in cells; HSV replication augmentation in cells, fold increase; AID 1956; 220,000 tested, 0.005% active; maximum fold increase; in the data active means maximum fold increase above about 1.5; inconclusive means no clear call, values can overlap the other calls; tested in PC3 cells
Cl transport mod – KCC2 (human) Cl- transport modulation. Q9H2X9. 190,000 tested, 2.2% active. AID 1456. B-score of Tl+ flux slope (higher = more flux/activation; lower = inhibition) at 10 µM. KCC2 cells, thallium flux FluoZin-2 fluorescence;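 active means thallium flux slope and its plate-corrected score both differing from the plate sample mean at a set confidence after two filtering rounds, in either direction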;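 further: slope of fluorescence scaled to starting intensity during 10 to 20 s after thallium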
Measles CPE – protection of cells from measles virus; AID 841; protection (pct of control), % at 4 µM; Measles virus-infected cells, CPE protection, absorbance; 140,000 tested, 1.5% active; in the data active means protection mostly above about 24%, no sharp cut-off; inactive means mostly below about 26%
KCC2 secondary – KCC2 (human) modulation, secondary assay. shares compounds with Cl transport mod. HEK293-KCC2, thallium flux, FluoZin2 fluorescence; stronger effect = higher value. normalised thallium flux (F/F0 slope) at 10 µM. 3,700 tested, 15% active. AID 1713;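 active means thallium flux slope above the same plate's solvent-only control mean plus 3 SD; inconclusive means the two replicate wells disagree; inactive means no significant difference from solvent-only control wells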
KCC2 bumet counter – thallium flux despite bumetanide block in KCC2 cells, secondary assay 3; shares compounds with Cl transport mod; HEK293-KCC2 + bumetanide/ouabain, thallium flux FluoZin2; stronger effect = higher value; normalized thallium flux at 10 µM; 3,700 tested, 49% active;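 active means thallium entry rate above the same plate's blocked-transporter control wells by more than 3 SD; inconclusive means the two repeat wells disagree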;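 further: raw slope of fluorescence over initial fluorescence between 10 and 20 s after thallium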
KCC2 sec2 – KCC2 (human) modulation, second secondary assay | AID 1715 | shares compounds with Cl transport mod | normalized thallium flux at 10 µM | HEK293-KCC2, thallium flux FluoZin2 fluorescence; actives lie on both sides; F/F0 rise rate, 10–20 s post-thallium | 3,700 tested, 23% active;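 active means thallium flux slope more than 3 SD above or below the plate's solvent-only control mean, mostly below; inconclusive means the two repeat wells disagreed; inactive means no significant shift from solvent-only controls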
HEK counter1 – acts in parental HEK cells, KCC2 counter-screen | shares compounds with Cl transport mod | HEK293 parental cells, thallium flux FluoZin2, ouabain; baseline-ratio fluorescence slope, 10–20 s after thallium | thallium flux rate (normalised fluorescence) at 10 µM | 3,700 tested, 46% active | AID 1716;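 active means thallium flux rate significantly above the same plate's solvent-only control wells, beyond their mean plus 3 SD; inconclusive means the two replicate wells gave conflicting results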
KCC2 ouabain – modulates human KCC2 on retest with ouabain; shares compounds with Cl transport mod; HEK293-KCC2, thallium flux FluoZin2 fluorescence; bidirectional: low = inhibitor, high = activator; raw Tl+ flux slope (below DMSO = inhibition, above = activation) at 10 µM; 3,700 tested, 48% active;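 active means thallium flux slope beyond 3 SD from same-plate DMSO control mean in most replicates, usually higher, sometimes lower; inconclusive means repeat tests gave conflicting results; inactive means no significant difference from controls in most replicates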;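 further: slope of initial-normalized fluorescence between seconds 10 and 20 after thallium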
HEK293 Tl flux2 – parental HEK flux effect, counter-screen 2; shares compounds with Cl transport mod; HEK293 parental, thallium flux FluoZin-2 fluorescence slope; thallium flux slope at 10 µM; 3,700 tested, 33% active; AID 1718;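 active means thallium flux slope above the same plate's solvent-control mean plus 3 SD in both duplicate wells; inconclusive means duplicate wells that disagreed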;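 further: run without ouabain in cells lacking the KCC2 cotransporter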
Hits are given with their value; n = inactive; u = inconclusive; x = no result shown. The list is not random: actives were taken first. Their share in the collection is about 4%.

SMILES	ROMK mod	Arbovirus anti	HSV augment	Cl transport mod	Measles CPE	KCC2 secondary	KCC2 bumet counter	KCC2 sec2	HEK counter1	KCC2 ouabain	HEK293 Tl flux2
O=[N+]([O-])c1ccc(NC2CCN(Cc3ccccc3)CC2)c([N+](=O)[O-])c1	n	n	n	-5.2	x	n	n	0.022	n	u	n
O=C(Nc1ccc(CN2CCS(=O)(=O)CC2)cc1)c1ccc(Cl)cc1	n	x	n	n	x	x	x	x	x	x	x
CC(/C=N/n1c(-c2cc(C)[nH]n2)n[nH]c1=S)=C\c1ccccc1	x	n	n	-4.42	n	n	n	n	u	n	n
CSc1ccc(NC(=O)NCCN2CCc3ccccc3C2)cc1	x	n	n	-3.9	n	n	n	0.025	n	n	n
CN(C)C(=S)c1ccc(N(C)C)cc1	x	n	n	n	x	x	x	x	x	x	x
O=C(c1cccc(C(=O)N(c2ccccn2)C2CCCCC2)c1)N(c1ccccn1)C1CCCCC1	n	n	n	n	x	x	x	x	x	x	x
C/C(=N\NC(=O)c1cccc(Cl)c1)C1C(=O)c2ccccc2C1=O	n	n	n	-3.7	n	n	0.0095	n	n	u	n
COc1ccccc1N/C(N)=N/c1nc(C(F)(F)F)cc(=O)[nH]1	n	n	n	n	x	x	x	x	x	x	x
COCCNC(=S)N1CCC(Cc2ccccc2)CC1	n	n	n	-4.2	x	n	n	n	n	0.015	n
O=C(COC(=O)c1cc(-c2cccs2)nc2ccccc12)NCc1ccco1	x	n	n	x	n	x	x	x	x	x	x
Cc1nn(-c2ccccc2)c(C)c1/C=N/NC(=O)c1cc(C2CC2)[nH]n1	x	n	n	x	n	n	n	n	n	0.015	n
Cc1nc(NC(=S)Nc2ccccc2)sc1C	n	n	n	16	x	n	0.063	0.05	0.032	0.05	0.035
CCOC(=O)CN1C(=O)N[C@@H](CCc2ccccc2)[C@@H](C(=O)OC)[C@H]1C	x	x	n	x	x	x	x	x	x	x	x
CCN1/C(=N\N)c2cccc3cccc1c23	n	n	u	n	x	x	x	x	x	x	x
Cc1c(-c2ccncc2)oc2ccc(Br)cc2c1=O	n	n	n	n	x	x	x	x	x	x	x
C/C(N)=C(/C#N)C(=O)CSc1nc2cc(Cl)ccc2c(=O)n1Cc1ccco1	n	n	n	x	x	x	x	x	x	x	x
CCCCC(=O)NNC(=S)NC(=O)c1ccc(C)cc1	n	n	n	39	x	0.025	0.064	0.053	0.052	0.052	0.056
CCOc1cc(CNC2CCCC2)c(Cl)cc1OCC(=O)Nc1ccccc1	n	n	n	n	x	x	x	x	x	x	x
COc1ccccc1-n1c(=S)[nH]c2c(sc(=S)n2-c2ccccc2C)c1=O	n	n	n	n	x	x	x	x	x	x	x
O=[N+]([O-])c1ccc(CSc2nnc(SCc3ccccc3)s2)cc1	x	n	n	-5.4	n	n	n	0.024	n	0.014	n
CCOC(=O)c1sc(-c2ccc(Cl)cc2)nc1O	x	x	n	14.8	x	n	0.0216	n	0.0106	n	u
O=c1oc(-c2ccc(Br)o2)nc2ccccc12	n	n	n	n	n	x	x	x	x	x	x
NNC(=S)Nc1ccc(C(F)(F)F)cc1Cl	x	x	n	16	x	n	0.03	n	0.02	n	0.014
CCc1ccccc1NNC(=O)c1snnc1C	x	x	n	5	x	n	0.0084	n	n	n	n
COc1ccc(NC(=O)CN(C)CC(=O)Nc2ccc3c(c2)CCC3)cc1	n	n	n	n	x	x	x	x	x	x	x
SMILES	ROMK mod	Arbovirus anti	HSV augment	Cl transport mod	Measles CPE	KCC2 secondary	KCC2 bumet counter	KCC2 sec2	HEK counter1	KCC2 ouabain	HEK293 Tl flux2
CC1(C)C2CC=C(/C=N/NC(=O)c3ccc(O)cc3)C1C2 (stereo unspecified)	x	n	n	n	n	x	x	x	x	x	x
Cc1cc(C(=O)Nc2nc3c(s2)CCCC3)no1	x	n	n	4.4	n	n	0.015	n	0.0091	n	u
Oc1c(C=Nc2ccccc2)sc2ccccc12	n	n	n	2.8	x	n	n	n	n	u	n
Cc1c(-n2c(SCC(=O)O)nnc2-c2ccccc2Cl)c(=O)n(-c2ccccc2)n1C	x	n	x	n	n	n	n	n	n	n	u
O=C(O)c1ccc(OCCOc2ccccc2)cc1	x	x	n	n	x	x	x	x	x	x	x
COc1ccc(C2C(C(N)=O)=C(C)Nc3nc(-c4ccccc4)nn32)cc1OC (stereo unspecified)	x	n	n	5.5	n	n	u	n	n	n	u
Cc1c(/C=C/C(=O)c2ccc(C(C)C)cc2)cnn1C	n	n	n	n	x	x	x	x	x	x	x
Cc1ccc(C)n1NC(=O)c1ccccc1	x	n	n	-5.8	n	n	u	n	n	n	n
O=C(O)CC(NC(=O)Cc1ccc(Cl)cc1)c1ccco1 (stereo unspecified)	n	n	n	-3.4	x	n	n	n	n	n	n
Cn1c(-c2ccc3nc(N)sc3c2)nc2cc(N)ccc21	n	n	n	x	n	u	u	n	n	n	n
COc1ccc(N2C(=O)CC(NCc3ccc(F)cc3)C2=O)cc1 (stereo unspecified)	x	n	n	n	n	x	x	x	x	x	x
CCNS(=O)(=O)c1ccc(OC)c(C(=O)NC2CCCCC2)c1	n	n	n	n	x	x	x	x	x	x	x
COc1ccc(S(=O)(=O)Nc2ccccc2C(=O)NCc2ccco2)cc1Br	x	n	n	-4.14	n	u	n	0.0233	0.0049	0.0118	0.00828
O=C(CSc1nc2ccccc2c(=O)n1CC1CCCCC1)N1CCOCC1	n	n	n	n	n	x	x	x	x	x	x
O=C(NCCCCc1ccccc1)C1CC(c2cccc(F)c2)=NO1 (stereo unspecified)	x	x	n	-2.72	x	n	n	0.0251	n	n	n
NC(=O)N1CC(O)CC1C(=O)Nc1ccc(Cl)c(Cl)c1 (stereo unspecified)	n	n	n	n	n	n	n	n	n	n	n
Cc1ccc(-c2csc(Cc3nc(-c4cc5ccccc5oc4=O)cs3)n2)cc1	n	n	n	x	n	n	n	n	n	n	n
O=C(c1ccc(S(=O)(=O)c2cccc(Cl)c2)c([N+](=O)[O-])c1)N1CCN(c2ccccn2)CC1	n	n	n	-4.97	x	n	n	0.0221	n	u	n
COCCn1c(SCCCc2ccccc2)nc2c1c(=O)[nH]c(=O)n2C	x	n	n	n	n	x	x	x	x	x	x
Cc1cc([N+](=O)[O-])cc(/C=N/n2c(C)nc3ccccc3c2=O)c1O	n	x	n	-3.31	x	n	u	n	n	u	n

Screens: PubChem BioAssay, several laboratories
